# In PubChem BioAssay AID1159580 (chemical genetic matrix, 2015):
# Among all 5,500 compounds or so, about 2,000 (36%) were called active. Roughly 18% stayed inconclusive and do not appear here. Some of the results follow. Unmarked numbers belong to inactive results. Rule as the data show it: active = normalized growth mostly below about 0.91 (no sharp cut-off); inconclusive = no clear call, values can overlap the other calls; inactive = mostly above about 0.92.
# Test: chemical genetic growth profiling, strain panel (AID 1159580);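 also: tested at 20 µM; growth read once vehicle control cultures reached saturation at 30 °C; 1 = growth at the plate median or of vehicle wells; lower values mean less growth of the strain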
# Settings: growth OD
# [1] = S. cerevisiae deletion strains, locus YBR229C, strain ROT2, hits give low values
# [2] = S. cerevisiae deletion strains, locus YDL101C, strain DUN1, hits give low values
# [3] = S. cerevisiae deletion strains, locus YEL061C, strain CIN8, hits give low values
# [4] = S. cerevisiae deletion strains, locus YHR030C, strain SLT2, hits give low values
# [5] = S. cerevisiae deletion strains, locus YJR043C, strain POL32, hits give low values
# [6] = S. cerevisiae deletion strains, locus YKL190W, strain CNB1, hits give low values
# [7] = S. cerevisiae deletion strains, locus YLR039C, strain RIC1, hits give low values
# [8] = S. cerevisiae deletion strains, locus YLR262C, strain YPT6, hits give low values
# [9] = S. cerevisiae deletion strains, locus YMR263W, strain SAP30, hits give low values
# [10] = S. cerevisiae deletion strains, locus YNL153C, strain GIM3, hits give low values
# [11] = S. cerevisiae deletion strains, locus YNL322C, strain KRE1, hits give low values
structure (smiles),measurement,setting,value
Cc1cccc(Cn2c(C)c(C)c(S(=O)(=O)c3ccccc3)c2N)c1C,normalized growth,"S. cerevisiae deletion strains, locus YAL013W, strain DEP1, hits give low values",1.03
same,normalized growth,[1],1.01
same,normalized growth,[2],0.98
same,normalized growth,"S. cerevisiae deletion strains, locus YDL134C, strain PPH21, hits give low values",0.978
same,normalized growth,"S. cerevisiae deletion strains, locus YDR150W, strain NUM1, hits give low values",1.01
same,normalized growth,[3],0.998
same,normalized growth,"S. cerevisiae deletion strains, locus YGR078C, strain PAC10, hits give low values",1.03
same,normalized growth,"S. cerevisiae deletion strains, locus YGR229C, strain SMI1, hits give low values",0.984
same,normalized growth,[4],0.917
same,normalized growth,"S. cerevisiae deletion strains, locus YHR087W, strain rtc3, hits give low values",1.01
same,normalized growth,"S. cerevisiae deletion strains, locus YJL187C, strain SWE1, hits give low values",0.996
same,normalized growth,[5],1
same,normalized growth,"S. cerevisiae deletion strains, locus YJR075W, strain HOC1, hits give low values",0.996
same,normalized growth,[6],0.987
same,normalized growth,[7],0.803
same,normalized growth,"S. cerevisiae deletion strains, locus YLR058C, strain SHM2 (second series), hits give low values",0.999
same,normalized growth,"S. cerevisiae deletion strains, locus YLR085C, strain ARP6, hits give low values",1.24 [resistant] (active)
same,normalized growth,[8],0.873
same,normalized growth,"S. cerevisiae deletion strains, locus YML094W, strain GIM5, hits give low values",1.05
same,normalized growth,"S. cerevisiae deletion strains, locus YMR219W, strain ESC1, hits give low values",1.01
same,normalized growth,[9],1.01
same,normalized growth,"S. cerevisiae deletion strains, locus YNL128W, strain TEP1, hits give low values",0.998
same,normalized growth,[10],1.04
same,normalized growth,"S. cerevisiae deletion strains, locus YNL298W, strain CLA4 (second series), hits give low values",0.98
same,normalized growth,[11],1
same,normalized growth,"S. cerevisiae deletion strains, locus YNR030W, strain Alg12, hits give low values",1.01
same,normalized growth,"S. cerevisiae deletion strains, locus YPL055C, strain LGE1, hits give low values",1.06
same,normalized growth,"S. cerevisiae deletion strains, locus YPL241C, strain CIN2, hits give low values",1.03
same,normalized growth,"S. cerevisiae deletion strains, locus YPR135W, strain CTF4, hits give low values",1.16
CC1=C(/C=C/C(C)=C/C=C/C(C)=C/C=C/C=C(C)/C=C/C=C(C)/C=C/C23OC2(C)CC(O)CC3(C)C)C(C)(C)CC(O)C1 (stereo unspecified),normalized growth,"S. cerevisiae deletion strains, locus YBR021W, strain FUR4, hits give low values",1
same,normalized growth,[1],1.01
same,normalized growth,"S. cerevisiae deletion strains, locus YCL029C, strain bik1, hits give low values",1.02
same,normalized growth,"S. cerevisiae deletion strains, locus YDL035C, strain GPR1, hits give low values",1.01
same,normalized growth,"S. cerevisiae deletion strains, locus YDL074C, strain BRE1, hits give low values",1.03
same,normalized growth,[2],1.01
same,normalized growth,"S. cerevisiae deletion strains, locus YDL185W, strain tfp1, hits give low values",1
same,normalized growth,"S. cerevisiae deletion strains, locus YDL192W, strain arf1, hits give low values",1
same,normalized growth,"S. cerevisiae deletion strains, locus YDR101C, strain arx1, hits give low values",1.01
same,normalized growth,"S. cerevisiae deletion strains, locus YDR162C, strain NBP2, hits give low values",0.997
same,normalized growth,"S. cerevisiae deletion strains, locus YDR318W, strain mcm21, hits give low values",1.01
same,normalized growth,"S. cerevisiae deletion strains, locus YDR388W, hits give low values",1.01
same,normalized growth,"S. cerevisiae deletion strains, locus YDR502C, strain sam2, hits give low values",1.02
same,normalized growth,[3],1.01
same,normalized growth,"S. cerevisiae deletion strains, locus YER110C, hits give low values",1.02
same,normalized growth,"S. cerevisiae deletion strains, locus YER155C, strain BEM2, hits give low values",1.01
same,normalized growth,"S. cerevisiae deletion strains, locus YER167W, strain BCK2, hits give low values",1.02
same,normalized growth,"S. cerevisiae deletion strains, locus YGL078C, strain dbp3, hits give low values",0.995
same,normalized growth,"S. cerevisiae deletion strains, locus YGL086W, strain mad1, hits give low values",1.05
same,normalized growth,"S. cerevisiae deletion strains, locus YGL248W, strain PDE1, hits give low values",1
same,normalized growth,"S. cerevisiae deletion strains, locus YGR135W, strain pre9, hits give low values",0.982
same,normalized growth,"S. cerevisiae deletion strains, locus YGR252W, strain gcn5, hits give low values",0.987
same,normalized growth,[4],1.01
same,normalized growth,"S. cerevisiae deletion strains, locus YHR079C, strain IRE1 (second series), hits give low values",1
same,normalized growth,"S. cerevisiae deletion strains, locus YHR094C, strain hxt1, hits give low values",1.01
same,normalized growth,"S. cerevisiae deletion strains, locus YHR129C, strain ARP1, hits give low values",1.02
same,normalized growth,"S. cerevisiae deletion strains, locus YHR200W, strain rpn10, hits give low values",1.01
same,normalized growth,"S. cerevisiae deletion strains, locus YIL066C, strain RNR3, hits give low values",1.01
same,normalized growth,"S. cerevisiae deletion strains, locus YIL073C, strain SPO22, hits give low values",1.1
same,normalized growth,"S. cerevisiae deletion strains, locus YIL125W, strain kgd1, hits give low values",1.01
same,normalized growth,"S. cerevisiae deletion strains, locus YIR030C, strain dcg1, hits give low values",1.01
same,normalized growth,"S. cerevisiae deletion strains, locus YJL095W, strain BCK1, hits give low values",0.998
same,normalized growth,"S. cerevisiae deletion strains, locus YJL134W, strain LCB3, hits give low values",1.01
same,normalized growth,"S. cerevisiae deletion strains, locus YJL168C, strain set2, hits give low values",1.01
same,normalized growth,"S. cerevisiae deletion strains, locus YJL187C, strain SWE1 (second series), hits give low values",1
same,normalized growth,[5],0.999
same,normalized growth,"S. cerevisiae deletion strains, locus YKL009W, strain mrt4, hits give low values",1.03
same,normalized growth,"S. cerevisiae deletion strains, locus YKL068W, hits give low values",1
same,normalized growth,"S. cerevisiae deletion strains, locus YKL085W, strain MDH1 (second series), hits give low values",1.01
same,normalized growth,"S. cerevisiae deletion strains, locus YKL085W, strain MDH1, hits give low values",1.01
same,normalized growth,[6],1.01
same,normalized growth,"S. cerevisiae deletion strains, locus YKR001C, strain vps1, hits give low values",1.04
same,normalized growth,[7],1.01
same,normalized growth,"S. cerevisiae deletion strains, locus YLR058C, strain SHM2, hits give low values",1.01
same,normalized growth,"S. cerevisiae deletion strains, locus YLR102C, strain apc9, hits give low values",1.02
same,normalized growth,[8],0.973
same,normalized growth,"S. cerevisiae deletion strains, locus YLR268W, strain sec22, hits give low values",1.02
same,normalized growth,"S. cerevisiae deletion strains, locus YLR330W, strain CHS5, hits give low values",1.02
same,normalized growth,"S. cerevisiae deletion strains, locus YLR342W, strain FKS1 (second series), hits give low values",1.06
same,normalized growth,"S. cerevisiae deletion strains, locus YLR371W, strain rom2, hits give low values",1.01
same,normalized growth,"S. cerevisiae deletion strains, locus YLR418C, strain cdc73, hits give low values",1
same,normalized growth,"S. cerevisiae deletion strains, locus YML016C, strain PPZ1, hits give low values",1.01
same,normalized growth,"S. cerevisiae deletion strains, locus YML032C, strain rad52, hits give low values",1
same,normalized growth,"S. cerevisiae deletion strains, locus YML124C, strain tub3, hits give low values",1
same,normalized growth,"S. cerevisiae deletion strains, locus YMR078C, strain ctf18, hits give low values",1.02
same,normalized growth,"S. cerevisiae deletion strains, locus YMR223W, strain ubp8, hits give low values",1.01
same,normalized growth,[9],1.01
same,normalized growth,"S. cerevisiae deletion strains, locus YMR307W, strain GAS1, hits give low values",1.02
same,normalized growth,"S. cerevisiae deletion strains, locus YNL067W, strain RPL9B, hits give low values",1
same,normalized growth,[10],0.994
same,normalized growth,"S. cerevisiae deletion strains, locus YNL233W, strain BNI4, hits give low values",1.02
same,normalized growth,"S. cerevisiae deletion strains, locus YNL250W, strain rad50, hits give low values",1.01
same,normalized growth,"S. cerevisiae deletion strains, locus YNL271C, strain bni1, hits give low values",1
same,normalized growth,"S. cerevisiae deletion strains, locus YNL298W, strain CLA4, hits give low values",0.991
same,normalized growth,"S. cerevisiae deletion strains, locus YNL307C, strain MCK1, hits give low values",1.01
same,normalized growth,[11],1.01
same,normalized growth,"S. cerevisiae deletion strains, locus YNR052C, strain pop2, hits give low values",1
same,normalized growth,"S. cerevisiae deletion strains, locus YOL006C, strain TOP1, hits give low values",1.11
same,normalized growth,"S. cerevisiae deletion strains, locus YOL012C, strain htz1",0.925
same,normalized growth,"S. cerevisiae deletion strains, locus YOL147C, strain pex11, hits give low values",1.01
same,normalized growth,"S. cerevisiae deletion strains, locus YOR061W, strain CKA2, hits give low values",1.02
same,normalized growth,"S. cerevisiae deletion strains, locus YOR069W, strain VPS5, hits give low values",1.02
same,normalized growth,"S. cerevisiae deletion strains, locus YOR136W, strain idh2, hits give low values",1
same,normalized growth,"S. cerevisiae deletion strains, locus YOR144C, strain elg1, hits give low values",0.998
same,normalized growth,"S. cerevisiae deletion strains, locus YOR184W, strain ser1, hits give low values",1.03
same,normalized growth,"S. cerevisiae deletion strains, locus YOR316C, strain cot1, hits give low values",1.03
same,normalized growth,"S. cerevisiae deletion strains, locus YPR119W, strain clb2, hits give low values",0.994
same,normalized growth,"S. cerevisiae deletion strains, locus YPR141C, strain kar3, hits give low values",1.01
same,normalized growth,"S. cerevisiae deletion strains, locus YPR163C, strain tif3, hits give low values",1.01
same,normalized growth,"S. cerevisiae deletion strains, locus YPR167C, strain met16, hits give low values",1.01
same,normalized growth,"S. cerevisiae deletion strains, strain wtn01, hits give low values",1.02
same,normalized growth,"S. cerevisiae strains, strain wild type, hits give low values",1.01
